Laboratory results published in PubChem BioAssay.

test: basal 3T3-L1 adipocyte mitochondrial potential changes, profiling panel, cell-based, JC-1 fluorescence, 3T3-L1 adipocytes, 24 h, 100 nL compound (AID 1168); conditions: JC-1 mitochondrial fluorescence, higher = more signal, called active from +8 up or from −8 down; note: test concentration not given here

z-score, inactive:
CN1C(=O)[C@]2(CCC(=O)OC(C)(C)C)N=C(c3ccc(OCCCO)cc3)O[C@@H]2c2ccccc21 1.41
CC(c1ccccc1)C(O)C1C=CC2C(=O)N(c3ccccc3)C(=O)C2N1Nc1ccc(C#N)cc1 (configuration not stated) 0.0393
COCCOC(=O)N1C(=O)[C@@]2(c3cc(C#CCCO)ccc31)[C@H](C(=O)N1CCN(c3ncccn3)CC1)[C@H]1C(=O)O[C@H](c3ccccc3)[C@H](c3ccccc3)N1[C@@H]2c1ccc(O)cc1 0.339
C#CCN(C/C=C/c1ccccc1)[C@H](CO[Si](C)(C)C(C)(C)C)c1ccccc1 0.155
NCCCC[C@@H]1NC(=O)[C@H]2C[C@@H](C(=O)O)[C@@H](c3cccc(OCCO)c3)N2C1=O 0.0425
[N-]=[N+]=NCc1ccccc1C[C@]1(C(=O)N2CCCCC2)N=C(c2ccc(OCCCO)cc2)O[C@H]1c1ccccc1 0.845
CCCCC(=C=CC[C@H](O)c1ccc(OCCO)cc1)C[C@H](O)c1ccccn1 -0.794
CN(C)C(=O)[C@@]1(CCS(=O)(=O)c2ccccc2)N=C(c2ccc(OCCCO)cc2)O[C@H]1c1ccccc1N=[N+]=[N-] -0.477
[N-]=[N+]=NCc1ccccc1[C@@H]1OC(c2ccc(OCCCO)cc2)=N[C@]1(Cc1ccccc1)C(=O)NCc1ccccc1 0.594
O=C(NCCO)C1=C[C@H](Oc2ccccc2I)[C@@H](O)[C@H](NCc2ccc(F)cc2)C1 0.471
COc1ccc([Si](C)(C)[C@@H]2[C@@H](CC(=O)N(CCO)Cc3ccccc3)O[C@]3(C(=O)N(Cc4ccc(N5CCC5=O)cc4)c4ccccc43)[C@H]2C)cc1 1.95
O=C1NC(=O)C2C1C=CC(C(O)c1cccc(O)c1)N2Nc1ccc(Cl)cc1Cl (configuration not stated) -0.299
CC(C)C[C@@H]1NC(=O)C([C@@H](C)OCc2ccccc2)NC(=O)[C@@]23C(=O)N[C@@H](Cc4ccccc4)C2[C@H](C)[C@@]2(C)O[C@H]2C3/C=C/CC/C=C/CNC1=O (some centres not stated) 0.17
COc1ccc([Si](C)(C)[C@H]2[C@H](CCO)O[C@@]3(C(=O)N(Cc4ccc(N5CCOC5=O)cc4)c4ccccc43)[C@@H]2C)cc1 1.82
COc1ccc(CCNC(=O)[C@@]2(Sc3ccc(C)cc3)CC(=O)N(Cc3cc(C(F)(F)F)cc(C(F)(F)F)c3)[C@@H]2c2ccc(CO)cc2)cc1 -0.563
CCCCC(O)C1C=CC2C(=O)NC(=O)C2N1Nc1ccc(Cl)cc1Cl (configuration not stated) -0.831
CO[C@H]1O[C@H](CO)[C@@H](OC(=O)Nc2ccc3c(c2)OCO3)[C@@H]2OC(=O)[C@@H](Cc3ccccc3)C/C=C/C[C@H](Cc3ccccc3)C(=O)O[C@@H]12 0.912
CN(C)C(=O)[C@]1(Cc2ccccc2CN=[N+]=[N-])N=C(c2ccc(OCCCO)cc2)O[C@@H]1c1ccccc1N=[N+]=[N-] 2.38
O=C1OCCC=C[C@H]2OC34C=CCN(CCN5CCOCC5)C(=O)[C@H]3N(CCCO)C(=O)[C@@H]4C12 (some centres not stated) 1.33
C=CCNC(=O)[C@@H]1[C@H]2C(=O)O[C@H](c3ccccc3)[C@H](c3ccccc3)N2[C@H](c2ccccc2OCCO)[C@@]12C(=O)N(C(=O)OCCOC)c1ccc(C#CCCO)cc12 0.507
C=CCC(OC(C)=O)[C@@H]1[C@@H](N(Cc2cccc3ccccc23)C(=O)c2cccc3ccccc23)c2cc(OCCCO)ccc2N1C(=O)Cc1ccc2ccccc2c1 (some centres not stated) -0.0423
C=C(COC)/C(=C/C[C@@H](OC(C)=O)c1ccccc1OCCO)c1cc(C(=O)OC)ccc1OC 0.00709
COCC(=C=CC[C@@H](O)c1cccc(OCCO)c1)C[C@@H](O)COCc1ccccc1 0.362
CCCCC=C[C@@H](NC(=O)c1ccc(C(F)(F)F)cc1)c1ccccc1 -1.12
COC(=O)[C@]1(CO)N=C(c2ccc(OCCCO)cc2)O[C@@H]1c1ccccc1CN=[N+]=[N-] 0.039
COC(=O)[C@@]1(Cc2ccc(OC)cc2)[C@H]2c3cc(C(=O)N4CCCC4)n(CCc4ccc(OC)c(Br)c4)c3C[C@H]2CN1C(=O)c1ccccc1 -0.641
COCCOC(=O)N1C(=O)[C@@]2(c3cc(C#CCC(C(=O)OC)C(=O)OC)ccc31)[C@H](C(=O)N1CCc3cc(OC)c(OC)cc3C1)[C@H]1C(=O)O[C@H](c3ccccc3)[C@H](c3ccccc3)N1[C@@H]2c1ccc(O)cc1 -0.216
